Data on 23 compounds can be found in PubChem BioAssay (Tox21).

Assay [1] in a line: qHTS assay to identify small molecule antagonists of the glucocorticoid receptor (GR) signaling pathway - cell viability counter screen (AID 720693). Also: nearly all actives have a fitted effect of over 55% in size. In general terms: Quantitative high-throughput screening tests each substance at several concentrations.
Assay [2] in a line: qHTS assay for identifying genotoxic compounds that show differential cytotoxicity against isogenic chicken DT40 cell lines with known DNA damage response pathways - Rev3 mutant cell line (AID 743014). Also: nearly all actives have a fitted effect of over 55% in size. Also: potency is read from the fitted curve at half-maximal effect.
Assay [3] is described as follows: qHTS assay to identify small molecule antagonists of the androgen receptor (AR) signaling pathway using the MDA cell line - cell viability counter screen (AID 743041; also: nearly all actives have a fitted effect of over 45% in size). Put shortly:
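qHTS viability read-out; MDA-kb2 AR-luc; R1881-stimulated; 16 h exposure at 37C, 0% CO2; CellTiter-Fluor, 30 min; fluorescence intensity.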

A short description of assay [4]: qHTS assay for identifying genotoxic compounds that show differential cytotoxicity against isogenic chicken DT40 cell lines with known DNA damage response pathways - Rad54/Ku70 mutant cell line (AID 743015). Also: nearly all actives have a fitted effect of over 60% in size. Also: potency is read from the fitted curve at half-maximal effect.
Assay [5] can be described thus: qHTS assay to identify small molecule antagonists of the androgen receptor (AR) signaling pathway - cell viability counter screen (AID 743033; also: nearly all actives have a fitted effect of over 45% in size).
Assay [6] concerns the target Androgen receptor (Homo sapiens) (UniProt P10275). The experiment in a line: qHTS assay to identify small molecule agonists of the androgen receptor (AR) signaling pathway using the MDA cell line (AID 743040; also: nearly all actives have a fitted effect of over 20% in size). The gist of the method: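 Agonist activity is measured as luciferase luminescence in human MDA-kb2 cells whose MMTV reporter responds to both AR and GR. Compounds in DMSO incubate 16 h at 37C, 0% CO2, and ONE-Glo is read after 30 min.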

Assay [7] shares this target. The experiment in a line: qHTS assay to identify small molecule antagonists of the androgen receptor (AR) signaling pathway using the MDA cell line (AID 743042; also: nearly all actives have a fitted effect of over 55% in size). Put shortly:
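MDA-kb2 cells (human breast carcinoma, stably carrying an MMTV-luciferase reporter responsive to AR and GR) were plated at 3,000 cells/well and preincubated 5 hr at 37C, then given compound plus R1881 agonist for 16 h. ONE-Glo luminescence was read.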

Assay [8] has the same target. As to the kind of experiment: qHTS assay to identify small molecule antagonists of the androgen receptor (AR) signaling pathway (AID 743035; active = well fitted inhibition curve with a large enough effect in the signal ratio in the repeat runs, not every such curve was filed as active; the % refers to the signal ratio). The gist of the method:
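Steps: seed AR-UAS-bla GripTite HEK293 cells, incubate 4 h at 37C; pin in test compound, then add agonist R1881; incubate 16 h at 37C; add LiveBLAzer B/G FRET substrate, 2 h at room temperature; read fluorescence.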

For assay [9] the target is unchanged. The experiment in a line: qHTS assay to identify small molecule agonists of the androgen receptor (AR) signaling pathway (AID 743036; active = well fitted activation curve with a large enough effect in the signal ratio in the repeat runs, with a control signal flat, not every such curve was filed as active; the % refers to the signal ratio). The gist of the method: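 AR-bla HEK293 cells, 2,000/well; 4 h preincubation 37C/5% CO2; compound (DMSO) 16 h at 37C; LiveBLAzer B/G FRET substrate 2 h RT; fluorescence intensity read-out.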

Records with an inconclusive call do not appear. The source made the active and inactive calls. Unless noted, calls follow the shape of the dose curve; as a rule, active = well fitted curve in the direction sought with a large enough effect in the repeat runs; inconclusive = weak or mixed curves; inactive = no such curve, though single readings can be large; an effect the other way counts as inactive or inconclusive. Positions of bridges follow the written chain, without caps; N, C: chain ends. Residues, ends and D or L forms follow the SMILES beside them.

Androgen receptor (Homo sapiens), sequence (P10275 whole entry, looked up): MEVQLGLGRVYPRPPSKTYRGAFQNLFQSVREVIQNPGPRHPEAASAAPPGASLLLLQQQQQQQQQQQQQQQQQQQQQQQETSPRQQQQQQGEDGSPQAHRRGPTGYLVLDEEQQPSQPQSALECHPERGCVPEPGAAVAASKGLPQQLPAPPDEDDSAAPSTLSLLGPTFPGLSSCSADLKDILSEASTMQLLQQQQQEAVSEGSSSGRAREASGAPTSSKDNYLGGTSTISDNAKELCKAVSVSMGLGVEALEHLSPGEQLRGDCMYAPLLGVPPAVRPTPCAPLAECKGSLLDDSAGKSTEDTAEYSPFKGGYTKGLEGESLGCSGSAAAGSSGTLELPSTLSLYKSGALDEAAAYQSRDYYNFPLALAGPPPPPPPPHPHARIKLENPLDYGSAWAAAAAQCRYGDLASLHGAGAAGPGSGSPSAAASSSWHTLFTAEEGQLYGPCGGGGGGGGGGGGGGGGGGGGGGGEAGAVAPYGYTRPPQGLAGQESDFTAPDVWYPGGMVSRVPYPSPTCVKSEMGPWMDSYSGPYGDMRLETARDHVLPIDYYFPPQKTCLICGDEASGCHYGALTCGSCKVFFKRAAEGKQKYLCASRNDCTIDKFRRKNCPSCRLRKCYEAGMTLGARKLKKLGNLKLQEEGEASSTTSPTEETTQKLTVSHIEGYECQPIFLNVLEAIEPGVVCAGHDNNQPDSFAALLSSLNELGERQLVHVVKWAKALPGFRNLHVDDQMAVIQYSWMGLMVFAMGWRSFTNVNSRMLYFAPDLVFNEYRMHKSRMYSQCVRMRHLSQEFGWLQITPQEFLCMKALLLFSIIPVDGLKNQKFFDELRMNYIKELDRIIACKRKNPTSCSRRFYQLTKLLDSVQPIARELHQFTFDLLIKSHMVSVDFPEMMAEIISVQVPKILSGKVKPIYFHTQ

As for `Cn1c(=O)c2c(ncn2CCOC(=O)C(C)(C)Oc2ccc(Cl)cc2)n(C)c1=O`, the Potency result in assay [1], in [2] and in assay [3] was “inactive” each time.
Turning to `COc1cc2c(cc1OC)CC(=O)N(CCCN(C)C[C@H]1Cc3cc(OC)c(OC)cc31)CC2`, the Potency entry in [1], in assay [5] and in [3] was “inactive” each time. For the same compound, the Potency in assay [4] is 9.44 µM (active).
Consider `O=C(O)c1cc2ccccc2c(Cc2c(O)c(C(=O)O)cc3ccccc23)c1O`, for which the Potency entry in [1], in [4], in assay [5] and in assay [3] was “inactive” each time.
As to `NC(=O)OC[C@@H]1[C@H](NC(=O)/C(=N\OCC(=O)O)c2csc(N)n2)C(=O)N1S(=O)(=O)O`, the Potency entry in [1], in assay [4], in assay [5] and in assay [3] was “inactive” each time.
In the case of `CCOC(=O)[C@H](CS)NCCN[C@@H](CS)C(=O)OCC`, the Potency entry in assay [1], in assay [2], in [5] and in [3] was “inactive” each time.
Turning to `O=C(OCCO)c1ccccc1O`, the Potency result in assay [1], in [2], in [4], in assay [5] and in assay [3] was “inactive” each time.
On to `C=C1c2c(Cl)ccc(O)c2C(O)=C2C(=O)[C@]3(O)C(O)=C(C(N)=O)C(=O)[C@@H](N(C)C)[C@@H]3[C@@H](O)[C@H]12`, for which the Potency result in assay [1], in assay [2], in assay [5], in assay [6], in [3] and in [7] was “inactive” throughout.
Turning to `CCN(CC)c1ccc(N=Nc2ccc(S(=O)(=O)N(C)C)cc2)c(S(=O)(=O)NCC[n+]2ccccc2)c1`, the Potency result in assay [1], in [2], in [5], in assay [8], in assay [9] and in [6] was “inactive” each time. Besides, the Potency result in assay [7] was “inactive”.
Turning to `C[N+]1(C)[C@@H]2CC(OC(=O)C(O)(c3cccs3)c3cccs3)C[C@H]1[C@@H]1O[C@@H]12` (some centres undefined), the Potency result in [1], in assay [2], in [4] and in assay [3] was “inactive” each time.
`CC(C)(CO)[C@@H](O)C(=O)NCCCC(=O)O`: the Potency entry in assay [1], in assay [4], in [5], in assay [8], in assay [9] and in assay [6] was “inactive” in each case. The Potency entry in assay [7] is “inactive”.
In the case of `NCCCC[C@H](NC(=O)[C@@H]1CCCN1C(=O)[C@@H]1CSSC[C@H](NC(=O)CNC(=O)CNC(=O)CN)C(=O)N[C@@H](Cc2ccc(O)cc2)C(=O)N[C@@H](Cc2ccccc2)C(=O)N[C@@H](CCC(N)=O)C(=O)N[C@@H](CC(N)=O)C(=O)N1)C(=O)NCC(N)=O` (H-GGGCYFQNCPKG-NH2; disulfide 4-9), the Potency result in [1], in assay [2], in assay [4] and in assay [3] was “inactive” in each case.
As to `O=C(O)c1ccc(OCCn2ccnc2)cc1`, the Potency entry in assay [1], in [2], in assay [4] and in assay [3] was “inactive” each time.
For `CN1CCN2c3ncccc3Cc3ccccc3C2C1` (centres undefined), the Potency result in [1], in assay [2] and in assay [3] was “inactive” throughout.
As for `CC(C)(C)NCC(O)CSc1nc(-c2ccc(C(N)=O)s2)cs1` (centres undefined), the Potency result in assay [1], in assay [2], in assay [5] and in assay [3] was “inactive” each time.
Turning to `CC(C)[C@@H]1CC[C@@H](C)C[C@H]1OC(=O)c1ccccc1O`, the Potency entry in [1], in [4], in [5], in assay [9], in assay [6] and in assay [3] was “inactive” in each case. In addition, in assay [7], the Potency result is “inactive”.
`O=C(O)[C@H](CC(=O)N1C[C@H]2CCCC[C@H]2C1)Cc1ccccc1`: the Potency result in [1], in [4], in assay [5] and in [3] was “inactive” each time.
In the case of `[O]=[Bi][O]C(=O)[O][Bi]=[O]`, the Potency result in [1], in assay [2], in assay [5] and in assay [3] was “inactive” throughout.
Regarding `CN1CCN(C2=Nc3ccccc3Cc3ccccc32)CC1`, the Potency result in assay [1], in [5] and in assay [3] was “inactive” in each case. Further, the Potency in assay [2] was 23.7 µM (active); in assay [4] it was 29.8 µM (active).
For `CC(=O)Oc1cccc(C(=O)O)c1OC(C)=O`, the Potency result in assay [1], in [2], in assay [4], in assay [5] and in assay [3] was “inactive” in each case.
On to `CC(C)(C)NC(=O)[C@H]1CC[C@H]2[C@@H]3CC=C4C=C(C(=O)O)CC[C@]4(C)[C@H]3CC[C@]12C`, for which the Potency entry in assay [1], in assay [2], in assay [5], in assay [8], in [6] and in assay [3] was “inactive” throughout. The Potency entry in assay [7] was “inactive”.
With `CC1CS(=O)(=O)CCN1/N=C/c1ccc([N+](=O)[O-])o1` (centres undefined), the Potency entry in assay [1], in assay [2], in [4], in [5] and in [3] was “inactive” in each case.
Regarding `CS(=O)(=O)c1ccc(C2=C(c3ccccc3)C(=O)OC2)cc1`, the Potency entry in assay [1], in assay [2], in assay [4], in assay [5] and in assay [3] was “inactive” in each case.
For the compound `CCCCC/C=C\C/C=C\C/C=C\CCCCC(=O)O`, the Potency entry in assay [1], in assay [2], in [4] and in assay [3] was “inactive” in each case.
